Measurements taken from PubChem BioAssay (NCI).
This is part of a sample that, as a whole, favours compounds with a hit. Of some 83,000 tested, about 20% had one in any assay.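 Plates (96-well) were seeded with cells, treated with compound at one concentration, and incubated for 48 hours before percent growth was determined.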 Values without a mark were called inactive. Activity calls are given as the source filed them. How the source made its calls: active means growth percent below 10; inactive means the rest.

Tests used:
Assay in all cases: NCI-60 one-dose screen, 48 h (100 = growth as untreated, 0 = no growth, -100 = all killed)
Settings in all cases: 10 µM unless noted
HCT-15 colon = test system: HCT-15 colon
HT29 colon = test system: HT29 colon
SNB-75 CNS = test system: SNB-75 CNS
SNB-19 CNS = test system: SNB-19 CNS
U251 CNS = test system: U251 CNS
SK-MEL-5 melanoma = test system: SK-MEL-5 melanoma
UACC-62 melanoma = test system: UACC-62 melanoma
LOX IMVI melanoma = test system: LOX IMVI melanoma
SK-MEL-28 melanoma = test system: SK-MEL-28 melanoma

| SMILES | growth (HCT-15 colon) | growth (HT29 colon) | growth (SNB-75 CNS) | growth (SNB-19 CNS) | growth (U251 CNS) | growth (SK-MEL-5 melanoma) | growth (UACC-62 melanoma) | growth (LOX IMVI melanoma) | growth (SK-MEL-28 melanoma) |
| --- | --- | --- | --- | --- | --- | --- | --- | --- | --- |
| COC(=O)[C@H](C)NC(=O)[C@@H](OC)[C@@H]1Cc2cc3cc(OC4CC(OC5CC(O)C(O)C(C)O5)C(O)C(C)O4)c(C)c(O)c3c(O)c2C(=O)[C@H]1OC1CC(OC2CC(OC3CC(C)(O)C(O)C(C)O3)C(O)C(C)O2)C(O)C(C)O1 (stereo partly drawn) | 19.3% | 3.99% (active) | -63.8% (active) | 8.48% (active) | 7.45% (active) | -67.4% (active) | -52.8% (active) | -27.4% (active) | -37.7% (active) |
| Cc1ccc(Nc2nccc(N(C)c3ccc4c(C)n(C)nc4c3)n2)cc1S(N)(=O)=O | 14.3% | 3.61% (active) | -25.9% (active) | 30.9% | 18.8% | -34% (active) | -18.3% (active) | -30.1% (active) | 8.83% (active) |
| Nc1nc(Nc2ccccc2)c(C=Nc2ccccc2)c(=O)[nH]1 | 96.9% | 101% | 80.3% | 89.1% | 89.1% | 98.4% | 84.3% | 87.1% | 109% |
| CCOC(=O)Sc1ncnc2nc[nH]c12 | 82.5% | 59.6% | 62% | 91.1% | 91.7% | 74.1% | 16% | 7.98% (active) | 100% |
| COc1ccc(C2OC(c3cc(-c4cc5ccccc5o4)nn3-c3ccccc3)=NN2C(C)=O)cc1 (stereo not drawn) | 97.2% | 93.3% | 87.5% | 91.3% | 96.2% | 8.69% (active) | 86.9% | 85.5% | 109% |
| CCCC(=O)OCC1OC(n2cnc3c(=S)nc(N)[nH]c32)C(OC(=O)CCC)C1OC(=O)CCC (stereo not drawn) | 50.2% | 30.2% | 34.8% | 89.3% | 68.2% | 42.8% | 8.36% (active) | – | 75.8% |
| Fc1ccc(NCc2cn(-c3ccccc3)nc2-c2ccc(OCc3ccccc3)cc2)cc1Cl | 92.2% | 71.3% | 77.7% | 95.1% | 97.1% | 101% | 90.7% | – | 98.9% |
| COC(=O)CC[C@@H](C)[C@H]1CC[C@H]2C3CC[C@@H]4C[C@@H]5CC[C@]4(C)[C@@]3(O5)[C@H](Br)[C@@H](Br)[C@]12C (stereo partly drawn) | 97.3% | 81.6% | 84.3% | 106% | 88.6% | 99.3% | 86.3% | 97.1% | 105% |
| C[C@@H]1COC(Nc2ccc3ncnc(Nc4ccc(OCc5nccs5)c(Cl)c4)c3c2)=N1 | 29.2% | 14.8% | 27.9% | 67.8% | 42.3% | -39% (active) | 23.5% | 17.8% | 29.8% |
| c1cn2cc(-c3ccc4cn[nH]c4c3)nc(Nc3ccc(N4CCOCC4)cc3)c2n1 | 66.5% | 32.7% | -3.9% (active) | 50.3% | 41.5% | 71.4% | 53.3% | – | 63% |
| Cn1ccnc1C(=O)/C=C/c1ccc(CC(=O)Nc2ccc(S(F)(F)(F)(F)F)cc2)cc1 | 1.2% (active) | -36% (active) | 3.35% (active) | -39.9% (active) | -93.3% (active) | 33.2% | -2.41% (active) | – | 38.2% |
| COc1ccc2c(CCCCC(c3ccccc3)c3ccccc3)c3[n+](cc2c1OC)CCc1cc2c(cc1-3)OCO2 | -47% (active) | -73.7% (active) | -74% (active) | -65.2% (active) | -93.2% (active) | -99.5% (active) | -63.6% (active) | -100% (active) | -82.1% (active) |
| CCN(CC)C(=O)C[N+](C)(C)CCOC(c1ccccc1)c1ccccc1 | 101% | 105% | 75.4% | 106% | 110% | 103% | 106% | 97.7% | 105% |
| N#Cc1c(C(F)(F)F)cc(Nc2ccc3nc(NCCN4CCCC4)oc3c2)n2c1nc1ccccc12 | 56.6% | 5.45% (active) | 82.6% | 85.2% | 89% | 69.8% | 78.1% | 62.3% | 72.8% |
| Cc1cc([C@@H](C)Nc2ccccc2C(=O)O)c2nc(N3CCOCC3)cc(=O)n2c1 | 44.5% | 35.9% | -19.5% (active) | 52.8% | 55.4% | 52.5% | 14% | – | 43.9% |
| NC(=O)c1n[nH]n2c1nc(=O)c1c3c(sc12)CCCC3 | 107% | 106% | 102% | 104% | 97% | -31.5% (active) | 103% | 99.3% | 120% |
| NS(=O)(=O)c1ccc(CCN2C(=O)/C(=C\c3ccc(Cl)cc3)C=C2c2ccc3ccccc3c2)cc1 | 94.9% | 87.9% | 78.1% | 92.5% | 85.5% | 94.8% | 71.8% | 96.1% | 103% |
